According to the supplement of paper PMC10849652:
The full data set covers some 8,800 targets. This sample favours those with a hit. About 0.5% of all pairs of compound and target were hits.

Columns and labels:
Experiment in all cases: log2 fold change, soluble protein after heating vs DMSO (PISA); higher = thermal stabilisation; K562 lysate, 10 uM; active = over 0.2 and 3.5 SD of the protein, either way, in both replicates (recomputed)
[1] = compound: CCCS(=O)(=O)Nc1ccc(F)c(C(=O)c2c[nH]c3ncc(-c4ccc(Cl)cc4)cc23)c1F [vemurafenib]
In short: (§1)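 K562 pellets were dounce-homogenised in PBS pH 7.4 with 1 mM MgCl2, and the crude extract at 1 mg/mL protein was treated with 10 μM compound for 30 min. Aliquots were heated for 3 min across 48°C-58°C, pooled, and brought to 0.5% NP-40 at 4°C; soluble protein was the supernatant after 21,000xg for 90 min. Soluble protein was quantified by TMTpro 16plex LC-MS/MS with channel sums equalised, and reported as log2 fold change in thermal stability against DMSO controls, with values from duplicates.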

[2] = compound: CCCS(=O)(=O)Nc1ccc(F)c(C(=O)c2c[nH]c3ncc(Cl)cc23)c1F
In short: as §1

[3] = compound: CCN(CCCOc1ccc2c(Nc3cc(CC(=O)Nc4cccc(F)c4)[nH]n3)ncnc2c1)CCOP(=O)(O)O [barasertib]
In short: as §1

[4] = compound: CC[C@@H]1C(=O)N(C)c2cnc(Nc3ccc(C(=O)NC4CCN(C)CC4)cc3OC)nc2N1C1CCCC1
In short: as §1

[5] = compound: CC[C@@H]1C(=O)N(C)c2cnc(Nc3ccc(C(=O)N[C@H]4CC[C@H](N5CCN(CC6CC6)CC5)CC4)cc3OC)nc2N1C(C)C [volasertib]
In short: as §1

[6] = compound: CCn1c(C(=O)N(C2CC2)C2CC2)cc2c3c(ncn3C)c(Nc3cc(C)n(C)n3)nc21
In short: as §1

[7] = compound: CCn1cc(-c2ccnc3[nH]c(-c4cccc(CN(C)C)c4)cc23)c(-c2ccc(NC(=O)N(C)C)cc2)n1
In short: as §1

[8] = compound: CN1CCC(CNc2ccc3ncc(-c4cccc(OC(F)(F)F)c4)n3n2)CC1
In short: as §1

[9] = compound: CN1CCN(CCOc2cc(OC3CCOCC3)c3c(Nc4c(Cl)ccc5c4OCO5)ncnc3c2)CC1 [saracatinib]
In short: as §1

[10] = compound: CN1CCN(c2nc(C3=C(c4c[nH]c5ccccc45)C(=O)NC3=O)c3ccccc3n2)CC1 [sotrastaurin]
In short: as §1

[11] = compound: CN1CC[C@H](c2c(O)cc(O)c3c(=O)cc(-c4ccccc4Cl)oc23)[C@H](O)C1 [alvocidib]
In short: as §1

[12] = compound: CN1CCc2c(c3ccccc3n2Cc2ccc(C(=O)NO)cc2)C1 [Tubastatin A]
In short: as §1

[13] = compound: CNC(=O)C1=CC=CC=C1NC2=NC(=NC=C2Cl)NC3=C(C=C(C=C3)N4CCOCC4)OC
In short: as §1

[14] = compound: CNC(=O)c1ccc(Nc2ncc(C(F)(F)F)c(NCc3nccnc3N(C)S(C)(=O)=O)n2)cc1 [defactinib]
In short: as §1

[15] = compound: CNc1nc(-c2ccc3c(N)n[nH]c3c2)cc(N2C[C@@H](C(=O)NC3CCCCC3)CC[C@H]2C)n1
In short: as §1

[16] = compound: COC(=O)N[C@@H](C)CNc1nccc(-c2cn(C(C)C)nc2-c2cc(Cl)cc(NS(C)(=O)=O)c2F)n1 [encorafenib]
In short: as §1

[17] = compound: COC(=O)[C@H](CCSC)NC(=O)C1=C(C=C(C=C1)NC[C@H](CS)N)C2=CC=CC=C2
In short: as §1

[18] = compound: COc1cc(Nc2ncc3c(n2)-c2ccc(Cl)cc2C(c2c(F)cccc2OC)=NC3)ccc1C(=O)O [alisertib]
In short: as §1

[19] = compound: COc1cc2nc(-c3cc(F)ccc3O)nc(N[C@@H]3CNC[C@H]3C(C)(C)O)c2cc1OC
In short: as §1

[20] = compound: COc1cc2ncnc(Nc3ccc(F)c(Cl)c3)c2cc1OCCCN1CCOCC1 [gefitinib]
In short: as §1

Measured: log2 fold change

DST (UniProt Q03001)
inactive: [1] 0.23 | [2] 0.021 | [3] 0.083 | [4] 0.021 | [5] -0.045 | [6] -0.073 | [7] -0.174 | [8] 0.076 | [9] 0.052 | [10] -0.024 | [11] -0.047 | [12] 0.033 | [13] -0.003 | [14] -0.094 | [15] 0.114 | [16] 0.018 | [17] 0.048 | [18] 0.003 | [19] 0.033 | [20] 0.046

FTSJ1 (UniProt Q9UET6)
Sequence of UniProt Q9UET6 (Q9UET6 whole entry, looked up): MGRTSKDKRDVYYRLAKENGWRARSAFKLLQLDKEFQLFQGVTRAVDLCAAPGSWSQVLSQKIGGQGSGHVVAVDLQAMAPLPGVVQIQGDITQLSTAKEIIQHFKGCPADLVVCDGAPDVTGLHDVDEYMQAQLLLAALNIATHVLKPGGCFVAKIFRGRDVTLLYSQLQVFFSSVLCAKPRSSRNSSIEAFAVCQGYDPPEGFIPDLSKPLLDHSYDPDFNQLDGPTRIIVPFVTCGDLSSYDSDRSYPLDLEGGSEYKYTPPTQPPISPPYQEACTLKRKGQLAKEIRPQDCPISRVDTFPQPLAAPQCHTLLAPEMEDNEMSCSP
inactive: [1] -0.036 | [2] -0.006 | [3] -0.043 | [4] -0.04 | [5] -0.056 | [6] -0.003 | [7] 0.067 | [8] 0.027 | [9] -0.018 | [10] 0.089 | [11] 0.003 | [12] -0.038 | [13] 0.049 | [14] -0.021 | [15] -0.016 | [16] -0.025 | [17] 0.089 | [18] 0.004 | [19] 0.005 | [20] -0.001

GALNT2 (UniProt Q10471)
Sequence of UniProt Q10471 (Q10471 whole entry, looked up): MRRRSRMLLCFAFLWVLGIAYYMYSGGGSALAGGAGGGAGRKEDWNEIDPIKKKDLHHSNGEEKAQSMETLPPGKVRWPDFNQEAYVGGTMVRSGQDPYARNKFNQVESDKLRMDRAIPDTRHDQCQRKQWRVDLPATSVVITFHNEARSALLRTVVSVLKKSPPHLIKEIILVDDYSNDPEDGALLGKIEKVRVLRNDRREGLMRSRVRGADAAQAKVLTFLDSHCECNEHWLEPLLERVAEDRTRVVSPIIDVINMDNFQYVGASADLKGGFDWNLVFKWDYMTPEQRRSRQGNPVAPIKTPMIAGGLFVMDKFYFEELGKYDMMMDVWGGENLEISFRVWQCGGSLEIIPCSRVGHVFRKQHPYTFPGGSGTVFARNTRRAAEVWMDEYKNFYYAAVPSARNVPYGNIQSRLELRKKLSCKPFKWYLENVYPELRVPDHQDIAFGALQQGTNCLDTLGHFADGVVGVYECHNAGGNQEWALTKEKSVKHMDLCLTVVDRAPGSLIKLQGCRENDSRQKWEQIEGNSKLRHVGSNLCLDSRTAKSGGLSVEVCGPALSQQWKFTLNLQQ
inactive: [1] 0.013 | [2] 0.014 | [3] 0.003 | [4] -0.014 | [5] 0.002 | [6] 0.042 | [7] 0.065 | [8] 0.035 | [9] -0.004 | [10] 0.016 | [11] -0.069 | [12] 0.073 | [13] -0.004 | [14] 0.008 | [15] -0.057 | [16] 0.048 | [17] -0.047 | [18] 0.028 | [19] -0.021 | [20] -0.021

EXOC1 (UniProt Q9NV70)
Sequence of UniProt Q9NV70 (Q9NV70 whole entry, looked up): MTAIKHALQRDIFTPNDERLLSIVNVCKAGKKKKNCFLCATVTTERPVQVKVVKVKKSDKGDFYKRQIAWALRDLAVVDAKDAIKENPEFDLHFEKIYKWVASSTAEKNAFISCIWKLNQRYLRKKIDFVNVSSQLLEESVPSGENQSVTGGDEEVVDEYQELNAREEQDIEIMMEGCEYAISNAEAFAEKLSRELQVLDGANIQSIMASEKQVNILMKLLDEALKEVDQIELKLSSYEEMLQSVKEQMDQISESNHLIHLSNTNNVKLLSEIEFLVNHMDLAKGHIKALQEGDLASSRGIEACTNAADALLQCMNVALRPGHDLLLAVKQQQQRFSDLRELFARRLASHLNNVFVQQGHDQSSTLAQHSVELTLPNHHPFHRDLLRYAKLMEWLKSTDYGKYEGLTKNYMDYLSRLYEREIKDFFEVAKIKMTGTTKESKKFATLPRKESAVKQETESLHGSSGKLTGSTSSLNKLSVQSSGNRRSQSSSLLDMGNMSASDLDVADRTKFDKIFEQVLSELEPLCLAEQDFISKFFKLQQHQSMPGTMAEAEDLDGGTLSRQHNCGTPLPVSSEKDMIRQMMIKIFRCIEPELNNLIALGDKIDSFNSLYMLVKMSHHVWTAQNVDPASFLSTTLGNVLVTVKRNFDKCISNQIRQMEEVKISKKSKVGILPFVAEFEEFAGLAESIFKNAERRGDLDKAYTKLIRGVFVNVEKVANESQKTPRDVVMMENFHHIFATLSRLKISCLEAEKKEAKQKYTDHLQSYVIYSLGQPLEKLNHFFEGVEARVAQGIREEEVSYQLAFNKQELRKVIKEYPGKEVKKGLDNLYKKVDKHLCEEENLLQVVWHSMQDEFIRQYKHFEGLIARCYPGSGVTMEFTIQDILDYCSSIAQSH
inactive: [1] 0 | [2] 0.027 | [3] 0.051 | [4] -0.106 | [5] -0.03 | [6] 0.082 | [7] 0.053 | [8] -0.119 | [9] 0 | [10] 0.02 | [11] 0.01 | [12] -0.139 | [13] 0.006 | [14] 0.022 | [15] -0.086 | [16] 0.014 | [17] 0.012 | [18] 0.007 | [19] -0.015 | [20] 0.015

EHD2 (UniProt Q9NZN4)
Sequence of UniProt Q9NZN4 (Q9NZN4 whole entry, looked up): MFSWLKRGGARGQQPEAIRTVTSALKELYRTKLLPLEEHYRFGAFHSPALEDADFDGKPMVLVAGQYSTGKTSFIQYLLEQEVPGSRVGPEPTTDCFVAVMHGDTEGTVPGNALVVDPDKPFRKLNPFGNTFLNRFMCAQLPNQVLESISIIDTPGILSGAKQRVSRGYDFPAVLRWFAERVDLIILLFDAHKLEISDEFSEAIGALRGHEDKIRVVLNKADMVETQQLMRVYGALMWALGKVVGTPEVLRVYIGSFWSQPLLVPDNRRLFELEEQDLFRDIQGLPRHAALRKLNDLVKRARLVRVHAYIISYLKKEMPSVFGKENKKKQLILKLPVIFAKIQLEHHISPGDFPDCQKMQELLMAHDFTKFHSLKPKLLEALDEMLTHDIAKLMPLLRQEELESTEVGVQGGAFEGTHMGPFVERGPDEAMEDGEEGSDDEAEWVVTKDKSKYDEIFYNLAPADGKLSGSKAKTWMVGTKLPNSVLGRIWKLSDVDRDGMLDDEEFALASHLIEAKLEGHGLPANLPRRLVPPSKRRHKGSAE
inactive: [1] 0.046 | [2] 0 | [3] 0.022 | [4] 0.007 | [5] -0.111 | [6] 0.005 | [7] 0.016 | [8] -0.066 | [9] 0.075 | [10] 0.017 | [11] -0.012 | [12] -0.051 | [13] 0.055 | [14] 0.032 | [15] -0.037 | [16] 0.001 | [17] 0.246 | [18] -0.015 | [19] 0.071 | [20] -0.04

GABPB1 (UniProt Q06547)
Sequence of UniProt Q06547 (Q06547 whole entry, looked up): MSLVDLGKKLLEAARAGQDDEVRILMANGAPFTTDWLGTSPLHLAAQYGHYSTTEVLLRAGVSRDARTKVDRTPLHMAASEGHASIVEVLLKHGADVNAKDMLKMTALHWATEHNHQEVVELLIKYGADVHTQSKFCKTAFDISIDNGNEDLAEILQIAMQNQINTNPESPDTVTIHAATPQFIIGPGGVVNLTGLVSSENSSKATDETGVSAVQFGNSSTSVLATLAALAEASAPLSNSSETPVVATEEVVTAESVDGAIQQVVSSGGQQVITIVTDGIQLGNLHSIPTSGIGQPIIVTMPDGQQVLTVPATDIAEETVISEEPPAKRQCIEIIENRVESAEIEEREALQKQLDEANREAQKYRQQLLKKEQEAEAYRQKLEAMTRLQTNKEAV
inactive: [1] -0.05 | [2] 0.01 | [3] 0.014 | [4] -0.024 | [5] 0.025 | [6] 0.006 | [7] 0.193 | [8] -0.199 | [9] 0.057 | [10] 0.023 | [11] 0.181 | [12] -0.001 | [13] -0.028 | [14] 0.005 | [15] 0 | [16] 0.036 | [17] 0.097 | [18] -0.016 | [19] -0.043 | [20] 0.024

FBXO38 (UniProt Q6PIJ6)
Sequence of UniProt Q6PIJ6 (Q6PIJ6 whole entry, looked up): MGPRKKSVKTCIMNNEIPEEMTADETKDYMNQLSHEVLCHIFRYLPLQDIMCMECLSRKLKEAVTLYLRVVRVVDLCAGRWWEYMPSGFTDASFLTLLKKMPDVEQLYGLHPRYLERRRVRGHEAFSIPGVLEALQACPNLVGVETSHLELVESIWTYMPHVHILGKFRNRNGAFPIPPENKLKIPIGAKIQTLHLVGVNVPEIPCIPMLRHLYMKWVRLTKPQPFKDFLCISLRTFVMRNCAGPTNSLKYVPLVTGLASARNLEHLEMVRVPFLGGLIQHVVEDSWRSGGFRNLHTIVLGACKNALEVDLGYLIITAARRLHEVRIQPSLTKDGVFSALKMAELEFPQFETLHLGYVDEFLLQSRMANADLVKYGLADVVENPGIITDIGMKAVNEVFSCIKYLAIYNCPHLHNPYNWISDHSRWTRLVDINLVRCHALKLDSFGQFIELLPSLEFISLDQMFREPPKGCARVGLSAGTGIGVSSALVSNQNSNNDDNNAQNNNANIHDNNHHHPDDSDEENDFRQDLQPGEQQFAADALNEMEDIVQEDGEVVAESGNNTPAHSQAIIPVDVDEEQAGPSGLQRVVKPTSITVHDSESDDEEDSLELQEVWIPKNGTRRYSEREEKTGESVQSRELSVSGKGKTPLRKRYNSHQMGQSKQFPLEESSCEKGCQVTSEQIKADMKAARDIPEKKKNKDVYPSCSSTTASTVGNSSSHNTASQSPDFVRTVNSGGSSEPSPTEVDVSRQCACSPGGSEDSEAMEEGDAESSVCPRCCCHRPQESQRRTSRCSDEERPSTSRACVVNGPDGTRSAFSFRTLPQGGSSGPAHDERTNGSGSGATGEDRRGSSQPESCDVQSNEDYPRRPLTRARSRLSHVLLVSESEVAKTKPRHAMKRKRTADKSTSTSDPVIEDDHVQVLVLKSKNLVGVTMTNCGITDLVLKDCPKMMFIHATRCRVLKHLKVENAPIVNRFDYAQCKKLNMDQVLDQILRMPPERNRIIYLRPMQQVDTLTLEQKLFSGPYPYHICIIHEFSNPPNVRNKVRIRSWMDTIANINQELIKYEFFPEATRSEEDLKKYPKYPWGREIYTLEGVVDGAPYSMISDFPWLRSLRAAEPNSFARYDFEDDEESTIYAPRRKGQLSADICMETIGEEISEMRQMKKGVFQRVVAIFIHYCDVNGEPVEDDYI
active: [13] -0.616
inactive: [1] -0.042 | [2] -0.024 | [3] 0.052 | [4] -0.121 | [5] 0.037 | [6] 0.028 | [7] 0.006 | [8] 0.036 | [9] -0.039 | [10] 0.027 | [11] -0.008 | [12] -0.043 | [14] 0.019 | [15] 0.01 | [16] -0.004 | [17] -0.038 | [18] -0.015 | [19] -0.062 | [20] 0.056

FARSB (UniProt Q9NSD9)
Sequence of UniProt Q9NSD9 (Q9NSD9 whole entry, looked up): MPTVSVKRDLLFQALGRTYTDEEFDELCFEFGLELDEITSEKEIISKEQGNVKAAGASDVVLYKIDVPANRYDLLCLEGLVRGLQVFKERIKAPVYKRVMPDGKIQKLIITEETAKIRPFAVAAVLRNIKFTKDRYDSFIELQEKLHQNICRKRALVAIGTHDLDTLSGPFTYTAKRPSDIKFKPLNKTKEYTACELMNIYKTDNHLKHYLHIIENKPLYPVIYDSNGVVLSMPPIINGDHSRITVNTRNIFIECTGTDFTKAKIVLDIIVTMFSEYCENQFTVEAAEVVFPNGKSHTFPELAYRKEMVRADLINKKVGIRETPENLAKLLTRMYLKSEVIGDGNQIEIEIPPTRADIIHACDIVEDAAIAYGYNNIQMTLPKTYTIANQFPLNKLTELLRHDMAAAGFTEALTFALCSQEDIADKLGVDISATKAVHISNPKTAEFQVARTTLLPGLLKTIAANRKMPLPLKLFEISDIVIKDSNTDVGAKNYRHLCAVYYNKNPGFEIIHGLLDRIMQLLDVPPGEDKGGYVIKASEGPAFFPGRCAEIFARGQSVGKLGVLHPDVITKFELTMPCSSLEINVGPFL
inactive: [1] -0.009 | [2] 0.006 | [3] 0.018 | [4] 0.003 | [5] -0.024 | [6] 0.016 | [7] 0 | [8] -0.018 | [9] 0.022 | [10] 0.095 | [11] 0.003 | [12] -0.056 | [13] -0.012 | [14] -0.014 | [15] -0.012 | [16] -0.029 | [17] 0.067 | [18] 0.002 | [19] 0.005 | [20] -0.013
